Bioassay records (PubChem BioAssay)
HepG2 tox – qHTS for Inhibitors of TGF-b: Cytotox Counterscreen. HepG2 CAGA-GFP viability, ATP luminescence, 18 h. Potency, µM (doses to about 46.1 µM), inactives show top-dose activity change, negative = cytotoxicity, actives largely listed as cytotoxic. 410,000 compounds, 0.76% hits. AID 588856, 2011; note: potency is the fitted concentration of half-maximal effect
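HepG2 CAGA-GFP cells (1000/well, DMEM with 1% FBS) received compound, then TGF-beta at 500 pg/mL final, and were incubated 18 hours at 37 degrees C. Viability was read by CellTiter-Glo luminescence. Media-only wells were set as complete cell-killing and DMSO as no toxicity.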
TGFb SMAD3 inh – qHTS for Inhibitors of TGF-b | HepG2 CAGA-GFP TGF-b/SMAD3 reporter, GFP fluorescence, 18 h; TGF-beta stimulated, 500 pg/mL final | Potency, µM (series often up to 46.1 µM), without a hit: at the highest dose activity, negative = inhibition, actives largely listed as inhibitors | 410,000 compounds, 1.2% hits; note: potency is the fitted concentration of half-maximal effect; % is set by controls: 0 for no effect and ±100 for the full control effect; nearly all actives have a fitted effect of over 65% in size
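Using HEPG2 CAGA-GFP reporter cells at 1000 cells/well, we pinned test compounds, stimulated with recombinant TGF-beta (500 pg/mL final) and measured total well GFP after 18 h.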
TDP1 inh – qHTS Assay for Inhibitors of Tyrosyl-DNA Phosphodiesterase (TDP1). Tyrosyl-DNA phosphodiesterase 1 (Homo sapiens), Q9NUW8. Potency, µM (highest dose often 130 µM), without a hit: at the top dose activity change, negative = inhibition, actives largely listed as inhibitors. recombinant TDP1, AlphaScreen DNA substrate cleavage. 350,000 compounds, 0.28% hits; note: potency is the fitted concentration of half-maximal effect; % is set by controls: 0 for no effect and ±100 for the full control effect; nearly all actives have a fitted effect of over 40% in size
Target sequence (Q9NUW8 whole entry, looked up): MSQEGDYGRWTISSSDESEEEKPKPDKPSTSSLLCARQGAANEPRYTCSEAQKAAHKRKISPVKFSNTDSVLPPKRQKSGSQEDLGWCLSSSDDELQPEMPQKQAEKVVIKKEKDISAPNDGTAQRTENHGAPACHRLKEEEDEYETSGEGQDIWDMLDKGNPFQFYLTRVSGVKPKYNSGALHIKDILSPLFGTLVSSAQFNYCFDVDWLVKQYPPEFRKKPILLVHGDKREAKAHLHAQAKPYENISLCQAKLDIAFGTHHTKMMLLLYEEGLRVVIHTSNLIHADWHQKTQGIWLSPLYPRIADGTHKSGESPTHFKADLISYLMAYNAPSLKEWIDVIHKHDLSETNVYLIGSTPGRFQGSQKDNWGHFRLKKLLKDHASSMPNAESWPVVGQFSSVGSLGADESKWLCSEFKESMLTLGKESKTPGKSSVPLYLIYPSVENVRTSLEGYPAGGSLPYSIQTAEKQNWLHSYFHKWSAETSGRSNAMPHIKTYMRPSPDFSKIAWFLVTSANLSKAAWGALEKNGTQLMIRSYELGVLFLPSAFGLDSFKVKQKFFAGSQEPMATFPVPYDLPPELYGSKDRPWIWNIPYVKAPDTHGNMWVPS
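E. coli-derived human Tdp1, 1 nM final. Cpd preinc 15 min RT; substrate 15 nM final, 5 min RT; AS bead mix 10 ug/ml final, 10 min RT. Signal loss = tyrosine-FITC cleavage. No-enzyme wells = max signal.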
DT40 TDP1 no CPT – qHTS for Inhibitors of human tyrosyl-DNA phosphodiesterase 1 (TDP1): qHTS in cells in absence of CPT; DT40 Tdp1-/- hTDP1 cells, no CPT, ATP luminescence, 48 h; Potency, µM (doses to about 46.2 µM), without a hit: top-dose activity change, negative = growth inhibition, usual class: inhibitors; 420,000 compounds, 15% hits; AID 686978, 2013; note: potency is the fitted concentration of half-maximal effect; % is set by controls: 0 for no effect and ±100 for the full control effect; nearly all actives have a fitted effect of over 55% in size
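No-CPT arm: Tdp1-/-;hTDP1 DT40 cells (400/well) plus compounds, incubated ≥48 hr at 37 °C. Readout CellTiter-Glo luminescence.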
DT40 TDP1 CPT – qHTS for Inhibitors of human tyrosyl-DNA phosphodiesterase 1 (TDP1): qHTS in cells in presence of CPT; chicken DT40 Tdp1-/-;hTDP1 cells + 20 nM CPT, ATP luminescence, 48 h; Potency, µM (doses to about 46.2 µM), inactives show top-dose activity change, negative = growth inhibition, usual class: inhibitors; 420,000 compounds, 12% hits; AID 686979, 2013; note: potency is the fitted concentration of half-maximal effect; % is set by controls: 0 for no effect and ±100 for the full control effect; nearly all actives have a fitted effect of over 55% in size
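Chicken DT40 Tdp1-/- cells stably complemented with human TDP1 were seeded at 400 cells/well in medium containing 20 nM camptothecin, exposed to pin-transferred compounds, and grown at 37 °C for at least 48 hr. Viability was read as ATP luminescence.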
IL-1B inflam inh – qHTS for Inhibitors of Inflammasome Signaling: IL-1-beta AlphaLISA Primary Screen. activity change, % at 57.5 µM. 360,000 compounds, 4.7% hits. THP-1 LPS/ATP IL-1B secretion, AlphaLISA, 16 h; hits give low values; in the data active = activity change below about -50%; inconclusive = mostly about -30% to -49%; note: % is set by controls: 0 for no effect and ±100 for the full control effect
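THP-1 cells pretreated 1 hr with compounds (up to 57.5 uM final), then stimulated with LPS (250 ng/mL final) plus ATP (1.25 mM final); secreted IL-1B measured by AlphaLISA after 16 hr, decreased signal indicating inhibition.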
Numbers without * were called inactive; ? = inconclusive; . = not tested or not shown; [ ] = another dose, or the depositor's remark. This is a sample that favours compounds with a hit; in the whole collection about 19% have one here. Unless noted, calls come from the whole dose curve; as a rule, active = well fitted curve in the direction sought with a large enough effect; inconclusive = small, poorly fitted or top-dose-only effect, or another doubt; inactive = no such curve, though single readings can be large; an effect the other way counts as inactive or inconclusive.

SMILES	HepG2 tox	TGFb SMAD3 inh	TDP1 inh	DT40 TDP1 no CPT	DT40 TDP1 CPT	IL-1B inflam inh
Cc1ccc(S(=O)(=O)NCC(=O)N(CC2CCCO2)C(C(=O)NCC2CCCO2)C(C)C)cc1 (stereo not drawn)	-0.2%	4.0%	.	0.1%	15.1%	6.3
Cc1cc(C(=O)N2CCN(c3ccc([N+](=O)[O-])cc3)CC2)n[nH]1	-4.2%	1.1%	5.3%	2.59µM*	3.26µM*	-11.0
O=C(NC1CCCC1)C(c1ccccc1)n1c(-c2cccs2)nc2ccccc21 (stereo not drawn)	.	.	.	?	?	-14.7
O=C(NCCCC(NC(=O)OCc1ccccc1)C(=O)O)OCc1ccccc1 (stereo not drawn)	2.0%	-14.5%	2.1%	14.7%	-3.3%	0.0
Cc1ccc(-c2nc(N)sc2-c2ccc(C)cc2)cc1	-26.7%	?	5.0%	16.4µM*	?	-24.7
CCN(CC)C(=O)Cn1c(=O)cc(C)c2c(C)nn(-c3ccc(C)cc3)c21	-8.1%	-3.6%	4.5%	5.1%	8.9%	.
COc1ccc(OC)c(CNS(=O)(=O)c2ccc(-c3cc(C(F)(F)F)on3)s2)c1	-30.5%	-11.5%	2.6%	8.2µM*	8.2µM*	.
O=C(Cn1cc(C(=O)C2CCCCC2)c2ccccc21)Nc1ccccc1Cl	-28.4%	-23.9%	-1.1%	?	?	.
Cc1cc2c(s1)c1cnn(Cc3ccccc3)c(=O)c1n2C	.	.	-0.6%	.	.	.
O=C(N/N=C/c1c[nH]c2ccccc12)C1COc2ccccc2O1 (stereo not drawn)	1.6%	?	2.6%	13µM*	10.3µM*	24.2
CCC(C(=O)N1CCOCC1)n1nc(C)c2c(C)n(-c3ccccc3)nc2c1=O (stereo not drawn)	0.4%	5.0%	0.5%	-11.6%	-1.1%	-2.5
CCCc1c(C)[nH]c2ccccc2c1=O	1.3%	1.8%	0.7%	?	?	-1.7
CCCN(CCC)CCCNC(=O)c1cc2c(-c3ccc(OC)c(OC)c3)nn(C)c2s1	-38.0%	-4.8%	-4.7%	4.61µM*	14.6µM*	-52.4*
O=C(Cn1cnc2c(OCc3ccccc3)ncnc21)NCc1ccccc1	-55.7%	-0.6%	0.2%	16.4µM*	?	61.3
CCOc1ccc(OCC)c(NC(=O)CN2CCN(CC(=O)NC(C)C)CC2)c1	-25.4%	1.7%	5.8%	?	14.6µM*	1.2
COc1ccc(NC(=O)C(C)n2nc(C)c3c(C)n(-c4ccccc4)nc3c2=O)cc1Cl (stereo not drawn)	-15.8%	-23.5%	0.0%	?	-28.4%	.
CN(C)CCCNC(=O)C[C@H]1C[C@H](C(=O)N2CCOCC2)[C@@]2(CCC3CCCC3)c3[nH]c4cc(-c5ccco5)ccc4c3CCN2C1=O	-104.4%	?	3.1%[56.1 µM]	?	23.1µM*	0.0
COc1cccc(CNC(=O)CCC2CCCN(Cc3cc4ccccc4o3)C2)c1 (stereo not drawn)	-15.1%	?	-4.8%	25.9µM*	18.4µM*	-60.0*
COc1cc(SC)ccc1C(=O)NCCc1c[nH]c2ccccc12	-5.4%	0.7%	.	?	?	-64.7*
COC(=O)c1ccc(C(NC(=O)OCc2ccccc2)/C(C)=C/[C@@H](C)C(=O)NC2CCCCC2)cc1 (stereo partly drawn)	.	.	8.7%	.	.	.
Cc1cc(NC(=O)CSc2ncc(C(=O)Nc3ccc(F)cc3)c(=O)n2C)no1	-1.1%	-1.5%	-5.2%	-13.4%	-9.9%	.
O=C(Cn1nc(-c2ccccc2Cl)ccc1=O)Nc1ccc(Br)cc1	11.9%	-12.1%	2.6%	-2.3%	19.9%	-0.7
CC(C)=CCC[C@@](C)(O)[C@H]1CC=C(C)CC1	.	.	.	-2.6%	-8.2%	.
COc1ccc(C(=O)Nn2c(C)nc3ccccc3c2=O)c(OC)c1	5.0%	-10.7%	.	-5.1%	8.6%	-3.7
O=C(Nc1ccc(Cl)cc1)Nc1nnc(CSc2ccc(Cl)cc2)s1	-1.0%	-8.0%	2.7%	2.59µM*	4.61µM*	-58.4*
SMILES	HepG2 tox	TGFb SMAD3 inh	TDP1 inh	DT40 TDP1 no CPT	DT40 TDP1 CPT	IL-1B inflam inh
CC(=O)N(Cc1cccnc1)c1cccc(-c2nc3ccccc3s2)c1	-4.9%	-23.4%	7.4%	?	?	-61.7*
COc1ccc(/C=N/N2C(C)CCCC2C)cc1OC (stereo not drawn)	-0.6%	28.1%	.	-16.6%	6.5%	14.5
CCCCOc1ccc(C(=O)NCC(=O)NCCCn2nc(C)cc2C)cc1	-0.2%	-3.1%	0.7%	-0.7%	-6.0%	-2.3
COc1ccc(-c2noc(N3CCN(c4ccc(C)cc4)C(C)C3)n2)cc1OC (stereo not drawn)	-0.9%	3.7%	3.7%	16.4µM*	?	.
COc1ccc(/C=N/Nc2cc(N3CCCC3)nc(N3CCCC3)n2)cc1	-70.3%	?	8.6%	20.6µM*	20.6µM*	-90.8*
COC(=O)CN1C(=O)S/C(=C/c2ccc(N3CCCCC3)o2)C1=O	-98.7%	189.7%	6.2%	?	?	-18.8
Cc1cccc(NC(=O)C(Cc2ccccc2)n2cccc2)c1C (stereo not drawn)	-15.5%	-2.1%	5.9%	14.6µM*	16.4µM*	.
O=C(CSc1nnc(-c2ccccc2Cl)o1)N1CCCC1	-17.9%	4.4%	3.6%	-13.4%	12.2%	-10.4
CN1CCN(c2ccc(CNC(=O)c3ccc(-c4ccc(F)c(F)c4)c4ccoc34)cc2)CC1	-30.3%	9.0%	.	18.4µM*	?	-17.5
Cc1cc(N2CCN(C)CC2)nc2ccc(NC(=S)N3CCCCCC3)cc12	-22.8%	10.5%	8.1%	-29.8%	-4.0%	-5.2
COCCNC(=S)N(CCc1c(C)[nH]c2ccc(C)cc12)Cc1cc(OC)c(OC)c(OC)c1	-0.6%	-21.8%	6.6%	?	18.4µM*	-7.2
Cc1ccnn2c(-c3ccccc3)c3c(=O)n(C)c(=O)n(C)c3c12	.	.	2.2%	.	.	.
COc1cc(C2C(=O)N(C3CCCCC3)CC(=O)N2CCc2ccccc2)ccc1OC(C)C (stereo not drawn)	-10.2%	0.4%	2.6%	-27.6%	-24.8%	.
